These results are taken from PubChem BioAssay (NCATS).

Test [1] is described as follows: Confirmation and Secondary Assay for Modulators of Hemoglobin Beta Chain Splicing at IVS2 654 locus (AID 910).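 Note: HeLa cells stably carrying EGFP split by mutant beta-globin IVS2-654 intron; % of control where 0% means no effect.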 Put shortly:
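HeLa cells stably expressing EGFP interrupted by β-globin IVS2-654 intron, seeded overnight in Opti-MEM/2% FCS, then treated 2 days at 37 °C. Restored splicing read as total peak GFP intensity per well by laser scanning cytometry (488 nm excitation, 500–520 nm emission); 500 nM antisense PNA as control.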

The nature of test [2]: Cell Viability - LYMP2-001 (AID 921). Note: nearly all actives have a fitted effect of over 70% in size. Note: potency is the fitted concentration of half-maximal effect. Put shortly:
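Human lymphoblastoid LYMP2-001 cells, 2500 per well, in complete medium, treated 24 h at 37 C. Viability from cellular ATP by CellTiter-Glo luminescence; AC50 from Hill-equation fits of qHTS concentration-response.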

The nature of test [3]: Confirmation and Secondary Assay for Modulators of Hemoglobin Beta Chain Splicing at IVS2 705 locus (AID 930).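 Note: HeLa cells stably expressing the EGFP-705 splicing reporter; series mostly up to about 46 µM; % of control where 0% means no effect.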 Put shortly: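 Assay measures total GFP intensity per well in HeLa EGFP-705 cells after 2 days with compound; mis-splicing normally truncates EGFP, so fluorescence indicates corrected splicing.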
A short description of test [4]: MultiTox-Fluor Cytotoxicity Assay - LYMP1-001 - Dead Cells (AID 946).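 Note: 0% = DMSO and 100% = tetraoctylammonium bromide.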 Put shortly:
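LYMP1-001 lymphoblastoid cells (2500/well) treated 16 h at 37 C. Dead-cell protease cleavage of bis-AAF-R110 read at Ex/Em 485/520. Normalized to DMSO and 15 uM tetraoctylammonium bromide; AC50 from Hill fits.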

A short description of test [5]: MultiTox-Fluor Cytotoxicity Assay - LYMP1-001 - Live Cells (AID 947).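 Note: 0% = DMSO only and full inhibition = tetraoctylammonium bromide control.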
The nature of test [6]: Cell Viability - LYMP1-002 - Assay at 16 hr (AID 948).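 Note: 0% = DMSO alone and full effect = 92 µM tetraoctylammonium bromide.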 Put shortly:
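LYMP1-002 human lymphoblastoid cells, 2500/well, were treated with compounds for 16 hr at 37 C in complete medium. Viability was read as intracellular ATP by CellTiter-Glo luminescence, and AC50 was derived from a Hill fit to concentration-response data.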

Test [7] in a line: MultiTox-Fluor Cytotoxicity Assay - LYMP1-003 - Dead Cells (AID 961).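 Note: 0% = DMSO and 100% = tetraoctylammonium bromide; nearly all actives have a fitted effect of over 70% in size.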 Put shortly:
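LYMP1-003 human lymphoblastoid cells (2500/well) exposed to compound 16 h at 37 C in complete medium; dead-cell protease read with bis-AAF-R110 fluorescence (Ex/Em 485/520) after 60 min at room temperature. Normalized to DMSO and 15 uM tetraoctylammonium bromide; AC50 from Hill fit.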

Test [8] in a line: MultiTox-Fluor Cytotoxicity Assay - LYMP1-003 - Live Cells (AID 962).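 Note: 0% = DMSO only and full loss = 92 µM tetraoctylammonium bromide; cytotoxic hits lower the live-cell protease signal.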 Put shortly: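 Live-cell protease activity (GF-AFC substrate, 405/510 nm, 60 min at room temperature) after 16 h, 37 C compound exposure of human lymphoblastoid LYMP1-003 cells; concentration-response fitted to the Hill equation for AC50.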
Test [9] can be described thus: Cell Viability - LYMP1-003 - Assay at 24 hr (AID 963).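 Note: plate controls were DMSO only for no effect and tetraoctylammonium bromide positive control for full effect.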 Put shortly: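 Concentration-response qHTS: ATP loss measured by CellTiter-Glo luminescence after 24 h compound exposure at 37 C. Cells were LYMP1-003 human lymphoblastoid, 2500 per well. AC50 derived via standard Hill equation modeling.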
Test [10] in a line: qHTS Assay for Identification of Small Molecule Agonists for Thrombopoietin (TPO) Signaling Pathway (AID 917). Note: % is set by controls: 0 for no effect and ±100 for the full control effect. Put shortly: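 Stimulation at the TPO EC50 (26 pM final) was used to detect activators. Ba/F3 mouse cells bearing human TPO receptor and a luciferase reporter under the Glycoprotein IIb promoter were exposed to compounds for 24 hrs at 37 C.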
In test [11] the target is Muscarinic acetylcholine receptor M1 (Rattus norvegicus) (UniProt P08482). The experiment in a line: qHTS Assay for Antagonists of Acetylcholine Muscarinic M1 Receptor: Kinetic Measurement of Intracellular Calcium Response (AID 943).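 Note: Fluo-4 calcium signal as peak divided by basal fluorescence over 4 min; series mostly up to about 35 µM; nearly all actives have a fitted effect of over 75% in size.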 Put shortly:
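Antagonism measured as reduction of carbachol-evoked (EC80, 100 nM final) calcium flux in rat M1-CHO cells after 10 min compound exposure. Fluo-4 signal read kinetically; ratio of maximal to basal fluorescence.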
(qHTS replaces the single test concentration by a dilution series.)

The target is the same in test [12]. The experiment in a line: qHTS Assay for Antagonists of Acetylcholine Muscarinic M1 Receptor: Measurement of IP-One Response (AID 944). Note: nearly all actives have a fitted effect of over 75% in size. Put shortly: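 IP1 accumulation measured via TR-FRET between d2-IP1 and Eu-cryptate anti-IP1 antibody after carbachol (200 nM, EC80) stimulation for 30 min; rat M1-transfected CHO cells received compound 10 min before agonist.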

Test [13] deals with Pyruvate kinase (Leishmania mexicana) (UniProt Q27686). The experiment in a line: qHTS Validation Assay for Inhibitors of Leishmania Mexicana Pyruvate Kinase (AID 945).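 Note: 0% = DMSO only neutral control wells.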 Put shortly:
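Pyruvate kinase activity of E451W LmPYK (0.2 nM) was followed as ATP output after 1 h at room temperature with 0.5 mM PEP and 0.1 mM ADP, detected by PKLight luminescence.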

In test [14] the target is Pyruvate kinase PKM (Homo sapiens) (UniProt P14618). Description: qHTS Assay for Activators of Human Muscle Pyruvate Kinase (AID 954; active = well fitted curve in the direction sought with a large enough effect, not every such curve was filed as active;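 note: 0% = uninhibited enzyme and -100% = no enzyme or full thiadiazolimine inhibition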). Put shortly: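 Compound pinned into substrate mix (0.5 mM PEP, 0.1 mM ADP), then 0.1 nM PKM2 added; 1 h, RT. Stop/detection luciferase reagent added, luminescence read. Normalized to no-inhibition and no-enzyme or reference-inhibitor controls.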

A short description of test [15]: MultiTox-Fluor Cytotoxicity Assay - LYMP1-002 - Dead Cells (AID 960). Note: nearly all actives have a fitted effect of over 60% in size. Note: potency is the fitted concentration of half-maximal effect. Put shortly: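 Dead-cell fluorescence (Ex/Em 485/520) after 16 h compound exposure at 37 C of LYMP1-002 lymphoblastoid cells in complete medium; AC50 by Hill equation, with data scaled between DMSO and 15 uM tetraoctylammonium bromide.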
The nature of test [16]: Cell Viability - LYMP1-003 - Assay at 40 hr (AID 964). Note: nearly all actives have a fitted effect of over 60% in size. Note: potency is the fitted concentration of half-maximal effect. Put shortly: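 Viability is taken as cellular ATP, read by CellTiter-Glo luminescence after 40 h of compound exposure at 37 C. Cells: human lymphoblastoid line LYMP1-003 at 2500/well; AC50 values derived by Hill-equation fitting of concentration-response data.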
A short description of test [17]: qHTS Assay for Identification of Small Molecule Agonists for Hypoxia Response Element Signaling Pathway (AID 914; active = well fitted activation curve with a large enough effect in the signal ratio, with a control signal flat, not every such curve was filed as active; the % refers to the signal ratio; note: % of control where 0% means no effect). The note with it: ME-180 (cervical carcinoma) HRE-bla reporter, beta-lactamase ratio, CoCl2, 17 h; hits give high values. Put shortly:
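Compounds in a titration series were added to ME-180 reporter cells alongside an EC50 level of CoCl2. After 17 hours, beta-lactamase activity was read as the 460nm/530nm emission ratio of CCF4, giving AC50 values.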

Unmarked numbers belong to inactive results. Results filed as inconclusive are left out. Active and inactive are the calls of the source. Unless noted, calls come from the whole dose curve; as a rule, active = well fitted curve in the direction sought with a large enough effect; inconclusive = small, poorly fitted or top-dose-only effect, or another doubt; inactive = no such curve, though single readings can be large; an effect the other way counts as inactive or inconclusive.

Chain of Muscarinic acetylcholine receptor M1 (Rattus norvegicus) (P08482 whole entry, looked up): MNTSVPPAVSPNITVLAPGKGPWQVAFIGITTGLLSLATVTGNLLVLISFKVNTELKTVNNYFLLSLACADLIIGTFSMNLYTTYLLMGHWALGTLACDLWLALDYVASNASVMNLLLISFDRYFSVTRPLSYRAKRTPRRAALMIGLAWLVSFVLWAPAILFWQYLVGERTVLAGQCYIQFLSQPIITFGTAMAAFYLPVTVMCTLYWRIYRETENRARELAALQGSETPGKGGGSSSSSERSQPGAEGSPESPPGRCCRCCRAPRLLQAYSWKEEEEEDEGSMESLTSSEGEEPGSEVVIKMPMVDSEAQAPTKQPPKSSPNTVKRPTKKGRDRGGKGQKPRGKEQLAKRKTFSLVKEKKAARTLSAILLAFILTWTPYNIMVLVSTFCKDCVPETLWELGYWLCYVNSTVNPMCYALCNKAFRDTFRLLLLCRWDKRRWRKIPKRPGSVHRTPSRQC
Chain of Pyruvate kinase (Leishmania mexicana) (Q27686 2-499 E452W): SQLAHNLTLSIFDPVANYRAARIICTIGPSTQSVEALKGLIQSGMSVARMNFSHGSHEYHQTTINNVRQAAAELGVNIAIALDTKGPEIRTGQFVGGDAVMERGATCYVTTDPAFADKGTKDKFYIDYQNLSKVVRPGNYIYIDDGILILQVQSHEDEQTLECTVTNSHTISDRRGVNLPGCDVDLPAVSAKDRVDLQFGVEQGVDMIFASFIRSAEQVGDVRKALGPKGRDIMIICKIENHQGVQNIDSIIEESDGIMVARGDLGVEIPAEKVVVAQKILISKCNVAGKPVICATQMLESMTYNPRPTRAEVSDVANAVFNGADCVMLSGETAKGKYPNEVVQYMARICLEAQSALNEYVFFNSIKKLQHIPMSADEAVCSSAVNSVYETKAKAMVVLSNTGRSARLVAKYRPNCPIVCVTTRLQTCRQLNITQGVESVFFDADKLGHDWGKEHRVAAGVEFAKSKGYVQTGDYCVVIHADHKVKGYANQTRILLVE
Chain of Pyruvate kinase PKM (Homo sapiens) (P14618 whole entry, looked up): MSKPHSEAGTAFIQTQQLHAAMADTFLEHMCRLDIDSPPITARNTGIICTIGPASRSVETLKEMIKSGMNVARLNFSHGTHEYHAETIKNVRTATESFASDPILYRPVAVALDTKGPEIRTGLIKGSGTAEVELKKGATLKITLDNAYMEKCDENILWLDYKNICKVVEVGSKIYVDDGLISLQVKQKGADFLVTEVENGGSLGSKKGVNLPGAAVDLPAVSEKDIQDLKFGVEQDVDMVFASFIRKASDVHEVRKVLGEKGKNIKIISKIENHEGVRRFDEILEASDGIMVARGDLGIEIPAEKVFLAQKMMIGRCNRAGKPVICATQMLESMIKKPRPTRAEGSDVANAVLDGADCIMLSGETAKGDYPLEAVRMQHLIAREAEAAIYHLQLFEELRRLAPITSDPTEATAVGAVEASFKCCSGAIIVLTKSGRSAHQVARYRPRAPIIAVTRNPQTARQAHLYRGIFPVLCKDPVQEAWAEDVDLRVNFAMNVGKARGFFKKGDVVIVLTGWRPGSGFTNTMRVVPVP

In the case of `CCCCCCc1ccc(O)cc1O`, the result in [1] and in test [3] was inactive. The Potency entry in test [2], in [4], in test [5], in test [6], in [7] and in [8] was “inactive” throughout. Also, the Potency entry in test [9] was “inactive”.

With `C1CCc2nnnn2CC1`, the call in test [1], in [10], in test [11], in test [13] and in test [14] was inactive. Also, the Potency entry in test [12] is “inactive”.

Take `Nc1ccc(C(=O)O)cc1`: in test [1], the compound was called inactive. Besides, the Potency result in [2], in test [4], in [6], in [15], in test [7] and in [8] was “inactive” each time. In addition, the Potency result in test [9] and in test [16] was “inactive” in each case.

Regarding `Cc1c(N(C)CS(=O)(=O)O)c(=O)n(-c2ccccc2)n1C`, the compound was called inactive in test [1] and in [3]. Also, the activation in test [17] was -4.84%.

`COC1=CC(=O)C[C@@H](C)[C@]12Oc1c(Cl)c(OC)cc(OC)c1C2=O`: in test [1], the compound was classed as inactive. Also, the Potency entry in test [2], in test [4], in test [5], in [6], in test [7] and in [8] was “inactive” throughout. In addition, the Potency entry in [9] is “inactive”.

Turning to `CCC(=O)c1c(O)cc(O)cc1O`, the compound was called inactive in test [1] and in test [3].

Consider `O=C1OCCN1/N=C/c1ccc([N+](=O)[O-])o1`, for which the compound was classed as inactive in [1] and in test [3].

Consider `Oc1c(Cl)cc(Cl)cc1Sc1cc(Cl)cc(Cl)c1O`, for which the compound was classed as inactive in test [1] and in test [3]. Also, the Potency in test [2] and in test [16] was 39.8 µM (active) in each case. The Potency result in [4], in [5], in [6], in test [15], in test [7] and in [8] was “inactive” each time. For the same compound, in test [9], the Potency entry was “inactive”.

`COc1ccc(CCN2CCC(Nc3nc4ccccc4n3Cc3ccc(F)cc3)CC2)cc1`: the call in [1] and in [3] was inactive.

Take `CC(C)(C)CC(C)(C)c1ccc(O)c(Cc2ccc(Cl)cc2Cl)c1`: the outcome in [1] and in test [3] was inactive.

For the compound `CN1CCC(=C2c3ccccc3Sc3ccccc32)CC1`, the outcome in [1] and in test [3] was inactive.

On to `O=C1OC(c2ccc(O)cc2)(c2ccc(O)cc2)c2ccccc21`, for which, in test [1], the compound was called inactive. Further, the Potency result in test [2], in test [4], in test [6], in [7], in test [8] and in test [9] was “inactive” throughout. The Potency result in test [16] was “inactive”. The Potency in test [15] was 15.8 µM (active).

As to `COc1c2occc2c(OC)c2c(=O)cc(C)oc12`, the outcome in test [1] and in test [3] was inactive.

With `CCCCCCCCCCCCCCCCOP(=O)([O-])OCC[N+](C)(C)C`, the result in [1] and in test [3] was inactive.

Turning to `OC(CCN1CCCCC1)(c1ccccc1)c1ccccc1`, the compound was classed as inactive in test [1].
